In PubChem BioAssay (NCI):
The panel holds about 83,000 compounds, 20% with a hit somewhere; the sample as a whole holds those more often.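 Note: values are percent growth. 100 is the growth of untreated cells, values between 100 and 0 indicate rising inhibition; between -100 and 0 indicates cell death.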 The source made the active and inactive calls. Rule for the calls: active = growth percent below 10; inactive = the rest.

What was measured:
Assay in all cases: NCI-60 one-dose screen, 48 h (100 = growth as untreated, 0 = no growth, -100 = all killed)
Details in all cases: 10 µM unless noted
MOLT-4 leukemia = test system: MOLT-4 leukemia
SR leukemia = test system: SR leukemia
RPMI-8226 leukemia = test system: RPMI-8226 leukemia
OVCAR-8 ovarian = test system: OVCAR-8 ovarian
OVCAR-5 ovarian = test system: OVCAR-5 ovarian
OVCAR-4 ovarian = test system: OVCAR-4 ovarian
SK-OV-3 ovarian = test system: SK-OV-3 ovarian
IGROV1 ovarian = test system: IGROV1 ovarian
OVCAR-3 ovarian = test system: OVCAR-3 ovarian
HS 578T breast = test system: HS 578T breast
NCI/ADR-RES ovarian = test system: NCI/ADR-RES ovarian
T-47D breast = test system: T-47D breast
BT-549 breast = test system: BT-549 breast
MDA-MB-435 melanoma = test system: MDA-MB-435 melanoma
SW-620 colon = test system: SW-620 colon
MCF7 breast = test system: MCF7 breast
HCT-116 colon = test system: HCT-116 colon
HCC-2998 colon = test system: HCC-2998 colon
KM12 colon = test system: KM12 colon

Measured: growth

CC1(C)CN1P(=O)(N1CC1(C)C)N1CC1(C)C (centres undefined)
inactive: MOLT-4 leukemia 96.6% | SR leukemia 91.3% | RPMI-8226 leukemia 105% | OVCAR-8 ovarian 90.5% | OVCAR-5 ovarian 115% | OVCAR-4 ovarian 97.9% | SK-OV-3 ovarian 102% | IGROV1 ovarian 114% | OVCAR-3 ovarian 118% | HS 578T breast 93.8% | NCI/ADR-RES ovarian 113% | T-47D breast 107% | BT-549 breast 105% | MDA-MB-435 melanoma 124% | SW-620 colon 100% | MCF7 breast 92.8% | HCT-116 colon 105% | HCC-2998 colon 110% | KM12 colon 116%

COP(=S)(N1CC1)N1CC1
inactive: MOLT-4 leukemia 101% | SR leukemia 89.9% | RPMI-8226 leukemia 104% | OVCAR-8 ovarian 135% | OVCAR-5 ovarian 95.9% | OVCAR-4 ovarian 111% | SK-OV-3 ovarian 110% | IGROV1 ovarian 106% | OVCAR-3 ovarian 113% | HS 578T breast 121% | NCI/ADR-RES ovarian 103% | T-47D breast 94.8% | BT-549 breast 118% | MDA-MB-435 melanoma 105% | SW-620 colon 103% | MCF7 breast 102% | HCT-116 colon 109% | HCC-2998 colon 105% | KM12 colon 116%

COC(=O)[C@@H](C)C[C@H](Cc1ccccc1)NC(=O)c1csc([C@@H](C[C@H](C(C)C)N(C)C(=O)[C@@H](NC(=O)[C@H]2CCCCN2C)C2CCCCC2)OC(C)=O)n1
active: MOLT-4 leukemia 3.17% | SR leukemia 4.79% | RPMI-8226 leukemia 4.31% | SK-OV-3 ovarian -1.95% | OVCAR-3 ovarian -21.5% | HS 578T breast -6.6% | BT-549 breast -11.8% | MDA-MB-435 melanoma -47.6% | HCT-116 colon -22.1% | KM12 colon 2.88%
inactive: OVCAR-8 ovarian 14.6% | OVCAR-5 ovarian 23.1% | OVCAR-4 ovarian 36.7% | IGROV1 ovarian 22.3% | NCI/ADR-RES ovarian 10.6% | T-47D breast 39.1% | SW-620 colon 19.1% | MCF7 breast 18.3% | HCC-2998 colon 10.3%

COc1cccc(/C=C/[N+](=O)[O-])c1
active: SR leukemia -21.6% | RPMI-8226 leukemia -21.2% | MDA-MB-435 melanoma -25.3% | MCF7 breast -11.2% | HCT-116 colon -60.9% | HCC-2998 colon -87.9%
inactive: MOLT-4 leukemia 50.4% | OVCAR-8 ovarian 79.6% | OVCAR-5 ovarian 92.8% | OVCAR-4 ovarian 104% | SK-OV-3 ovarian 94.4% | IGROV1 ovarian 55.8% | OVCAR-3 ovarian 75.2% | HS 578T breast 95% | NCI/ADR-RES ovarian 92.6% | T-47D breast 41.7% | BT-549 breast 29.5% | SW-620 colon 77.5% | KM12 colon 15.6%

CCCCCCCCCCCCNC(c1ccccc1)C(O)c1ccccc1 (centres undefined)
active: SR leukemia -14.3%
inactive: MOLT-4 leukemia 61.7% | RPMI-8226 leukemia 18.3% | OVCAR-8 ovarian 67.9% | OVCAR-5 ovarian 92.9% | OVCAR-4 ovarian 10.5% | SK-OV-3 ovarian 95.8% | IGROV1 ovarian 53.7% | OVCAR-3 ovarian 83.8% | HS 578T breast 106% | NCI/ADR-RES ovarian 68.8% | T-47D breast 70.4% | BT-549 breast 103% | MDA-MB-435 melanoma 91.4% | SW-620 colon 48.1% | MCF7 breast 63.7% | HCT-116 colon 12.2% | HCC-2998 colon 43.1% | KM12 colon 74.9%

COc1ccc(Nc2ccc([N+](=O)[O-])cc2[N+](=O)[O-])cc1CN(CCCl)CCCl
active: MOLT-4 leukemia 0.406% | SR leukemia 7.8% | RPMI-8226 leukemia 0.0676%
inactive: OVCAR-8 ovarian 30.6% | OVCAR-5 ovarian 50.2% | OVCAR-4 ovarian 52.8% | SK-OV-3 ovarian 48.3% | IGROV1 ovarian 32.7% | OVCAR-3 ovarian 20% | HS 578T breast 66.7% | NCI/ADR-RES ovarian 26.9% | T-47D breast 22.6% | BT-549 breast 40.1% | MDA-MB-435 melanoma 55.2% | SW-620 colon 20.3% | MCF7 breast 19.3% | HCT-116 colon 20.8% | HCC-2998 colon 37.7% | KM12 colon 53.1%

O=C(Nc1ccc([As]=[As]c2ccc(NC(=O)c3ccccc3)cc2)cc1)c1ccccc1 (centres undefined)
inactive: RPMI-8226 leukemia 13.7%
active: MOLT-4 leukemia -27.5% | SR leukemia 0.482% | OVCAR-8 ovarian -82.1% | OVCAR-5 ovarian -89.1% | OVCAR-4 ovarian -43.1% | SK-OV-3 ovarian -81.5% | IGROV1 ovarian -40.4% | OVCAR-3 ovarian -94% | HS 578T breast -75.8% | NCI/ADR-RES ovarian -38.6% | T-47D breast -51.9% | BT-549 breast -90.4% | MDA-MB-435 melanoma -77.2% | SW-620 colon -67.3% | MCF7 breast -57.7% | HCT-116 colon -92.4% | HCC-2998 colon -80.5% | KM12 colon -80.4%

Clc1cccc(NCOOC2(OOCNc3cccc(Cl)c3)CCCCCC2)c1
active: SR leukemia 5.27% | IGROV1 ovarian 7.21%
inactive: MOLT-4 leukemia 92.7% | RPMI-8226 leukemia 91.9% | OVCAR-8 ovarian 93.9% | OVCAR-5 ovarian 96.6% | OVCAR-4 ovarian 97.4% | SK-OV-3 ovarian 105% | OVCAR-3 ovarian 97.1% | HS 578T breast 102% | NCI/ADR-RES ovarian 61.8% | T-47D breast 89% | BT-549 breast 101% | MDA-MB-435 melanoma 105% | SW-620 colon 107% | MCF7 breast 87.2% | HCT-116 colon 90.6% | HCC-2998 colon 107% | KM12 colon 87.9%

O=C1C(=Cc2cn(Cc3ccccc3)c3ccccc23)C(=O)N(Cc2ccccc2)C(=O)N1Cc1ccccc1
inactive: MOLT-4 leukemia 95.2% | SR leukemia 87.2% | RPMI-8226 leukemia 93.2% | OVCAR-8 ovarian 83.5% | OVCAR-4 ovarian 57.3% | SK-OV-3 ovarian 47.7% | IGROV1 ovarian 75.8% | OVCAR-3 ovarian 97.7% | HS 578T breast 90.7% | NCI/ADR-RES ovarian 106% | T-47D breast 51.7% | BT-549 breast 118% | MDA-MB-435 melanoma 108% | SW-620 colon 101% | MCF7 breast 80.3% | HCT-116 colon 76.2% | HCC-2998 colon 97.4% | KM12 colon 101%
active: OVCAR-5 ovarian -7.28%

COc1cc(NCCCN=C(N)N)c2ncccc2c1
active: OVCAR-4 ovarian -95.8% | OVCAR-3 ovarian 7.99% | T-47D breast -0.911% | MCF7 breast -51.3%
inactive: MOLT-4 leukemia 94.1% | SR leukemia 102% | RPMI-8226 leukemia 85.4% | OVCAR-8 ovarian 81.2% | OVCAR-5 ovarian 86.2% | SK-OV-3 ovarian 93.4% | IGROV1 ovarian 36% | HS 578T breast 88.8% | NCI/ADR-RES ovarian 108% | BT-549 breast 65.9% | MDA-MB-435 melanoma 103% | SW-620 colon 92.8% | HCT-116 colon 78.1% | HCC-2998 colon 94.3% | KM12 colon 49.3%

CCC1(C(C)C)C(=O)NC(=S)NC1=O
inactive: MOLT-4 leukemia 105% | SR leukemia 104% | RPMI-8226 leukemia 98.8% | OVCAR-8 ovarian 101% | OVCAR-5 ovarian 102% | OVCAR-4 ovarian 107% | SK-OV-3 ovarian 118% | IGROV1 ovarian 113% | OVCAR-3 ovarian 101% | HS 578T breast 96.3% | NCI/ADR-RES ovarian 115% | T-47D breast 106% | BT-549 breast 113% | MDA-MB-435 melanoma 101% | SW-620 colon 97% | MCF7 breast 105% | HCT-116 colon 106% | HCC-2998 colon 117% | KM12 colon 100%
